Our source for the Potency and cell number change values is PubChem BioAssay AID2685 (National Center for Advancing Translational Sciences (NCATS), 2010).

Structures are written as SMILES. Screen size: about 320,000 compounds; about 2,100 (0.66%) were called active. Another 53% or so got no clear call; they are omitted. Calls follow the shape of the dose curve; as a rule, active = well fitted inhibition curve with a large enough effect in the signal ratio, with a control signal flat (not every such curve was filed as active); inconclusive = small, poorly fitted or top-dose-only effect, or effect the other way, or a change in a side signal; inactive = flat fitted curve, though single readings scatter; the % refers to the signal ratio. Many of the other results were omitted from the sample, so actives are more common in it than they were.
Potency is read from the fitted curve at half-maximal effect.

The test in a line: qHTS Assay for Lipid Storage Modulators in Drosophila S3 Cells.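 As to cell number change: cells counted by Cell Tracker Red CMTPX staining in the red channel.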 Conditions: BODIPY lipid droplet fluorescence, 18-24 h, cells fed with added oleic acid; cell number change: measured here: cell count max response; series mostly up to 46.1 µM. In short, it runs like this: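 Drosophila S3 cells got compounds at several concentrations plus oleic acid (400 uM solution). Laser-scanning cytometry with 488 nm excitation read lipid droplets at 500-530 nm and cells at 575-640 nm. Percent activity was relative to 20 uM Triacsin C.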
In general terms: Quantitative high-throughput screening tests each substance at several concentrations.
Take `CCCNC(=O)CC(NS(=O)(=O)c1ccc(Cl)cc1)c1ccco1` (stereo not drawn): the Potency entry was “inactive” and the cell number change is 17.5%.
Take `COc1ccc(OC)c(NC(=O)c2cc(-c3ccc(C)cc3O)n[nH]2)c1`: the Potency entry was “inactive” and the cell number change is 2.51%.
For `COc1ccc(OC)c(NC(=O)CC2SC(=Nc3ccc(F)cc3)N(CCC3=CCCCC3)C2=O)c1` (stereo not drawn), the Potency entry was “inactive” and the cell number change was 1.52%.
In the case of `Cc1c(CCOC(=O)C23CC4(C)CC(C)(CC(C)(C4)C2)C3)sc[n+]1CC(=O)c1ccccc1`, the Potency was 18.4 µM (active) and the cell number change is -53.8%.
In the case of `Cn1c(C(=O)NCCC2=CCCCC2)cc2c(=O)n3ccccc3nc21`, the Potency result is “inactive”.
As to `Cc1cc(-n2c(C)cc(C(=O)COc3cc(F)ccc3[N+](=O)[O-])c2C)no1`, the Potency is 8.2 µM (active) and the cell number change was 1.91%.
Consider `CN(C(=O)CCN1C(=O)/C(=C/c2ccccc2)SC1=S)C1CCS(=O)(=O)C1` (stereo not drawn), for which the Potency result was “inactive” and the cell number change is 10.8%.
For `CCOc1ccc(S(=O)(=O)NC2CCCC2)cc1`, the Potency entry was “inactive” and the cell number change was 13.5%.
In the case of `COC(=O)CN(c1cccc(F)c1)S(C)(=O)=O`, the Potency entry was “inactive”.
Consider `CCCCOc1ccc(NS(=O)(=O)c2ccc(-n3cnnn3)cc2)cc1`, for which the Potency entry is “inactive” and the cell number change is -4.72%.
`N#CC(C(=O)O)=C1CCCC1`: the Potency was 23.1 µM (active) and the cell number change is -10.5%.
On the same counts, the results for `O=C(/C=C/c1ccccc1)NC(NC(=S)Nc1cccc(O)c1)C(Cl)(Cl)Cl` (stereo not drawn) are “inactive” and 11.8%.
Take `c1ccc(-c2cnn3c(-c4ccccc4)c(-c4ccccc4)nc3n2)cc1`: the Potency is 3.26 µM (active) and the cell number change is -3.03%.
Take `CN(C)C(=S)Nc1cccc(F)c1`: the Potency entry is “inactive” and the cell number change stood at 0.661%.
On the same counts, the results for `Cc1c(C(=O)NCc2ccc3c(c2)OCO3)oc2ccc(S(=O)(=O)N3CCCC3)cc12` are “inactive” and -21.4%.
On the same counts, the results for `CC(C)Oc1cccc(C(=O)C2CCCN(C(=O)c3ccsc3)C2)c1` (stereo not drawn) are 18.4 µM (active) and -18.6%.
Consider `O=C(Nc1ccc(Br)cc1)C1CCCN(C2=NS(=O)(=O)c3ccccc32)C1` (stereo not drawn), for which the Potency entry was “inactive” and the cell number change was 0.774%.
As for `COc1ccc(CCNC(=O)COC(=O)c2cnc(C)cn2)cc1OC`, the Potency entry is “inactive” and the cell number change was 5.11%.
On the same counts, the results for `O=C(CCl)N1c2ccccc2OCC1c1ccccc1` (stereo not drawn) are “inactive” and -20.4%.
With `CC(NC(=O)c1ccco1)c1nc(-c2ccc(C(C)(C)C)cc2)no1` (stereo not drawn), the Potency result was “inactive” and the cell number change is -0.87%.
In the case of `Cn1nnnc1SCCNCc1cc(Cl)ccc1OCc1ccccc1`, the Potency was 5.8 µM (active) and the cell number change was 3.31%.
On to `COc1cccc(NC(=O)COC(=O)CCn2c(C)csc2=O)c1`, for which the Potency result is “inactive” and the cell number change is -50%.
For `Cn1c(SCc2ccccc2Cl)nc2c1c(=O)[nH]c(=O)n2C`, the Potency result was “inactive” and the cell number change was 3.04%.
For the compound `Cc1ccccc1NC(=O)c1ccc2ccccc2c1`, the Potency entry is “inactive” and the cell number change is 14.2%.
On the same counts, the results for `CCOC(=O)C(C(=O)OCC)N(C#N)c1nc(N(C)C)nc(N(C)C)n1` are “inactive” and 12.4%.
